Consider 35 compounds from PubChem BioAssay (Tox21).

Inconclusive results are not listed. Active and inactive are the calls of the source. The call rests on the fitted dose curve.
On the % scale 0 is the no-effect control and ±100 the full control effect.

Chain of Estrogen receptor (Homo sapiens) (P03372 whole entry, looked up): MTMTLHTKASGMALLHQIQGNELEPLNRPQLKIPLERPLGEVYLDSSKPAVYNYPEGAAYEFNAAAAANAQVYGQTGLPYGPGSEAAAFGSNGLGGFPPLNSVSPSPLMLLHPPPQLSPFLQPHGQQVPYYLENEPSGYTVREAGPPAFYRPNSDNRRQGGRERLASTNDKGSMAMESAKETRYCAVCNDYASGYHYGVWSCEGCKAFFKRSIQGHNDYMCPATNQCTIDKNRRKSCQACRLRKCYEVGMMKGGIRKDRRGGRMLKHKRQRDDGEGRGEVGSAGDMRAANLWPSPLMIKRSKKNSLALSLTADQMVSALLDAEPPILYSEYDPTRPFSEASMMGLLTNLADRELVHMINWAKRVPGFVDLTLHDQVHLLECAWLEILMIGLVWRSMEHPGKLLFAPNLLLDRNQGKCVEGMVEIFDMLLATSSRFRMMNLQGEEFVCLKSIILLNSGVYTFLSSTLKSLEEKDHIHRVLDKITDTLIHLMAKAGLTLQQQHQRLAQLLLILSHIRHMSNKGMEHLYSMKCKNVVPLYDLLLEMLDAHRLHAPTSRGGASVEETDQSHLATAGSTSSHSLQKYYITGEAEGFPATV

The first assay concerns the target Estrogen receptor (Homo sapiens) (UniProt P03372). As to the kind of experiment: qHTS assay to identify small molecule agonists of the estrogen receptor alpha (ER-alpha) signaling pathway in the presence of an antagonist (AID 1259383). Further: top concentration of the series differs between compounds; nearly all actives have a fitted effect of over 15% in size. The settings on record: VM7Luc4E2 cells, ERE-luciferase, +ICI-182,780, 22 h; series mostly up to 92.4 µM; activation: at the top concentration. A digest of the protocol: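 Luminescent ERE-luciferase reporter, VM7Luc4E2 cells (endogenous ER-alpha); 10.0nM ICI-182,780 final; 15-point compound titration; 22hr at 37C; ONE-Glo, 30min RT.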
As for `O=C(c1ccc(Cl)cc1)c1ccc(Cl)cc1`, the “activation” value was 5.51% (inactive). Consider `OCCc1ccncc1`, for which the “activation” value was -1.59% (inactive). On to `CC(C)=CCC/C(C)=C/C=N/O`, for which the “activation” value was -2.02% (inactive).

`O=c1c2ccccc2oc2ccccc12`: the “activation” value is 11.3% (inactive). Take `O=C(Nc1ccccc1)c1cc([N+](=O)[O-])ccc1Cl`: the “activation” value was 3.2% (inactive). `CC(C)(C(=O)O)c1ccc(C(O)CCCN2CCC(C(O)(c3ccccc3)c3ccccc3)CC2)cc1` (centres undefined): the “activation” value was -0.576% [at 42.5 µM] (inactive). On to `CCCC(=O)OCc1ccccc1`, for which the “activation” value was -1.02% (inactive). Take `NC(=O)c1ccccc1C(N)=O`: the “activation” value was 3% (inactive).

As to `CCCc1ccc(OC)cc1`, the “activation” value was -0.628% (inactive). Consider `Cc1nc(C)c(C)nc1C`, for which the “activation” value is -0.0122% (inactive). `CC(CCl)OC(C)CCl` (centres undefined): the “activation” value was -1.12% (inactive).

Turning to `O=C(O)c1ccccc1-n1cc(C(=O)O)c(=O)c2cc(Nc3c(F)cc(F)cc3Cl)c(Cl)cc21`, the “activation” value is 0.0413% (inactive). With `CCCC1CCCC(=O)O1` (centres undefined), the “activation” value was 2.03% (inactive). On the same count and under the same terms, to `N#C[C@@H]1CC(F)(F)CN1C(=O)CNC1CC2CCC(C1)N2c1ncccn1` (some centres undefined) belongs -1.06% (inactive). Regarding `CC1(C)CC(O)CC(C)(C)N1[O]`, the “activation” value was -0.955% (inactive). Consider `CCCCCCCCS`, for which the “activation” value is -1.5% (inactive). Still for that read-out and setting: for `O=C1CCCN1CCO` the value was -2.96% (inactive); for `C=CCCC`, -0.251% (inactive); for `CCCCCO`, 0.794% (inactive). In the case of `S=c1[nH][nH]c(=S)s1`, the “activation” value was 0.117% (inactive).

Turning to `C1CCN(CN2CCCCC2)CC1`, the “activation” value was -1.1% (inactive).

As to `CC(C)(C)NCC(O)COc1ccc(NC(=O)NC2CCCCC2)cc1` (centres undefined), the “activation” value is 7.44% [at 42.5 µM] (inactive). Regarding `CC(=O)c1ccc(Cl)c(Cl)c1Cl`, the “activation” value is -0.433% (inactive).

System in the next assay: not listed separately
As to the kind of experiment: qHTS assay to identify small molecule agonists or antagonists of the thyroid stimulating hormone receptor (TSHR) signaling pathway - wild type cell line counter screen (AID 1259384). Particulars: HEK293 wild type, cAMP HTRF counter-screen, stronger effect = higher value; series mostly up to 92.4 µM; cAMP activity change: at the top concentration. A digest of the protocol: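 Wild-type Hek293 cells, 800/well, 18 h at 37C, then compound with Ro20-1724 for 30 min RT. cAMP by HTRF (cAMP-d2/anti-cAMP cryptate), 1 h RT, fluorescence read. 15 concentrations, triplicates.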
On the technique in general: In qHTS, concentration-response curves come from the screen itself.
`CCOc1ccccc1O`: the “cAMP activity change” value is 6.57% (inactive).

Turning to `C=CC(C)CCC=C(C)C` (centres undefined), the “cAMP activity change” value was 6.63% (inactive).

Consider `OCCc1ccncc1`, for which the “cAMP activity change” value was -2.46% (inactive). Take `CC(C)=CCC/C(C)=C/C=N/O`: the “cAMP activity change” value is 0.408% (inactive). As for `O=c1c2ccccc2oc2ccccc12`, the “cAMP activity change” value is 2.34% (inactive). Regarding `CCCCCCCCC(=O)OCC(C)OC(=O)CCCCCCCC` (centres undefined), the “cAMP activity change” value was 3.23% (inactive).

In the case of `Cc1c(-c2cccnc2)c2ccccc2n1CCCCC(=O)O`, the “cAMP activity change” value is 3.28% (inactive). On the same count and under the same terms, for `Sc1nc(S)nc(S)n1` the value was 4.11% [at 42.5 µM] (inactive). Consider `O=C(Nc1ccccc1)c1cc([N+](=O)[O-])ccc1Cl`, for which the “cAMP activity change” value is 7.7% (inactive).

For `CCC(C)CCCC(C)(C)O` (centres undefined), the “cAMP activity change” value is -5.04% (inactive).

Regarding `CC(C)(C(=O)O)c1ccc(C(O)CCCN2CCC(C(O)(c3ccccc3)c3ccccc3)CC2)cc1` (centres undefined), the “cAMP activity change” value is -3.03% [at 42.5 µM] (inactive).

On to `CCCC(=O)OCc1ccccc1`, for which the “cAMP activity change” value is 2.94% (inactive). With `NC(=O)c1ccccc1C(N)=O`, the “cAMP activity change” value was 6.67% (inactive). On to `COc1ccc(CN(CCN(C)C)c2ncccn2)cc1`, for which the “cAMP activity change” value was 3.25% [at 42.5 µM] (inactive). Consider `CCCc1ccc(OC)cc1`, for which the “cAMP activity change” value is 0.731% (inactive).

With `O=C(O)c1ccccc1-n1cc(C(=O)O)c(=O)c2cc(Nc3c(F)cc(F)cc3Cl)c(Cl)cc21`, the “cAMP activity change” value was 18.5% (inactive). Same read-out and setting: to `CCCCCCCCCCCCCCCCC(=O)O` belongs 0.115% [at 42.5 µM] (inactive). With `CC(=O)Nc1ccn(C2COC(COC(=O)c3ccccc3)O2)c(=O)n1` (centres undefined), the “cAMP activity change” value is 2.61% [at 42.5 µM] (inactive). The same measure, in the same setting: for `CC1(C)CC(O)CC(C)(C)N1[O]` the value was 0.361% (inactive). As to `O=C(Nc1ccc2c(c1)Cc1ccccc1-2)C(F)(F)F`, the “cAMP activity change” value was 1.57% (inactive). With `O=C1CCCN1CCO`, the “cAMP activity change” value was 3.06% (inactive). `S=c1[nH][nH]c(=S)s1`: the “cAMP activity change” value is -0.529% (inactive). For the compound `c1ccc(CN(Cc2ccccc2)Cc2ccccc2)cc1`, the “cAMP activity change” value is -1.01% (inactive). For `CC(C)(C)NCC(O)COc1ccc(NC(=O)NC2CCCCC2)cc1` (centres undefined), the “cAMP activity change” value is -0.101% [at 42.5 µM] (inactive). In the case of `CC(=O)c1ccc(Cl)c(Cl)c1Cl`, the “cAMP activity change” value was -0.501% (inactive). Consider `COc1ccc(/C=C/S(=O)(=O)NC(=O)c2ccc(C)cc2Cl)cc1`, for which the “cAMP activity change” value was -6.98% (inactive).
